YopH inh = YopH tyrosine phosphatase inhibitors, primary screen, biochemical, fluorescence Ex485/Em525; 140,000 tested, 0.16% active; inhibition, % (concentration not given with the values); YopH tyrosine phosphatase [Yersinia enterocolitica]; in the data active = inhibition above about 50%
RmlCD inh mix = RmlC and RmlD coupled enzyme inhibitors, primary screen, biochemical, 384-well, compound mixtures, retest. RmlC/RmlD coupled enzyme inhibition, 384-well mixture HTS. inhibition, % at 5.5 µM. 110,000 tested, 0.39% active. AID 1532, 2009; in the data active = inhibition above about 30%, passing the limit was not always enough
Active calls of the source: *. A selection: hits, their analogues and other compounds. The true share with any hit is near 0.44%.

Screening NC(=O)c1nn(-c2ccccc2)nc1NC(=O)CN1CCCCC1 returned YopH inh -15 and RmlCD inh mix 6.
Screening CCCCn1c(N)c(Sc2ccccc2)c(=O)[nH]c1=O returned YopH inh -31 and RmlCD inh mix 7.
Cc1ccc(-n2c(=O)c(C#N)cc3c(=O)n4ccccc4nc32)cc1 was read as YopH inh -28.
Screening CCOC(=O)CN1C(=O)N[C@@H](c2cccc(C(F)(F)F)c2)[C@@H](C(=O)OC)[C@H]1C returned RmlCD inh mix 11.
Screening CCOC(=O)c1nn(-c2ccccc2)c2nc(-c3ccc(OC)cc3)c(C#N)c(=O)n12 returned YopH inh -23.
CC1CC2=C(C(=O)O1)C(c1ccc(Cl)cc1)Nc1ccccc1N2 (centres undefined) was read as YopH inh -8.
CCCCn1c(=O)c(C(=O)c2ccccc2)nc2ccccc21 was read as YopH inh -16 and RmlCD inh mix 2.
For O=C(NC1(O)C(=O)c2ccccc2C1=O)c1ccccc1 the results were YopH inh 102* and RmlCD inh mix 2.
`CSc1nsc(/C=C/Nc2cccc(Cl)c2)c1C#N` gave YopH inh -9 and RmlCD inh mix 6.
For COc1ccc(-n2c(NC(=O)c3ccco3)c(C#N)c3nc4ccccc4nc32)cc1 the results were YopH inh 90* and RmlCD inh mix 29.
For CCOC(=O)Cc1csc(NC(=S)NC(=O)c2ccc(C)cc2)n1 the results were YopH inh 1.
CCOc1ccccc1N1CSC2=C(C#N)C(c3c(OC)ccc4ccccc34)CC(=O)N2C1 (centres undefined) was read as YopH inh 90* and RmlCD inh mix -3.
Screening CCC(NC(=O)OC(C)(C)C)C(=O)Oc1cc(C)cc2oc(=O)c3c(c12)CCC3 (centres undefined) returned YopH inh 0 and RmlCD inh mix -6.
Cc1cc(NCCN2CCOCC2)n2c(nc3ccccc32)c1C#N was read as YopH inh -83 and RmlCD inh mix 20.
`COc1ccc(C(=O)Nc2sc3c(c2C(=O)NCc2ccco2)CCCC3)cc1OC` gave YopH inh 2 and RmlCD inh mix 146*.
Screening CN(C(=O)NC(=O)C1=C(N2CCOCC2)/C(=C/c2ccccc2)CC1)S(C)(=O)=O returned YopH inh -37 and RmlCD inh mix 135*.
Screening COc1ccc(CNC(=O)C(=O)NCC2OCCN2S(=O)(=O)c2cccs2)cc1 (centres undefined) returned YopH inh -20 and RmlCD inh mix -7.
Screening CC1(C)COC(/C=C/c2ccc([N+](=O)[O-])cc2)=N1 returned YopH inh 52*.
For CCCCc1c(C)c(C#N)c2[nH]c3ccccc3n2c1=O the results were YopH inh -53 and RmlCD inh mix 11.
Cc1cccn2c(=O)c3cc(C(=O)NCC4CCCO4)c(=N)n(CCN4CCOCC4)c3nc12 (centres undefined) was read as YopH inh -20.
O=C(Nc1ccc2oc(-c3ccncc3)nc2c1)c1cccs1 was read as YopH inh 3 and RmlCD inh mix 0.
For CCN(CC)c1ccc(/C=N/Nc2cccc(C)c2)c(O)c1 the results were YopH inh 58*.
CC1=C(C)C(=O)C(CCCCC#CCCCC#CCO)=C(C)C1=O was read as YopH inh 65* and RmlCD inh mix 0.
Oc1ccc(C=Nc2cccc3ncccc23)c(O)c1 was read as YopH inh -43 and RmlCD inh mix -13.
For O=C(O)CCCNc1cc(N2CCC3(CC2)OCCO3)c2noc3c2c1C(=O)c1ccccc1-3 the results were YopH inh 9.
For Cc1cc(C)nc(SCC(=O)Oc2ccc3oc(=O)cc(C)c3c2)n1 the results were YopH inh 51* and RmlCD inh mix 6.
CCOC(=O)c1cnn2c(C(F)(F)F)cc(-c3ccccc3)nc12 was read as YopH inh -27 and RmlCD inh mix -14.
Cc1ccnc(SCC(=O)Nc2sc3c(c2C#N)CCC(C(C)(C)C)C3)n1 (centres undefined) was read as YopH inh 1 and RmlCD inh mix 7.
`N=c1c(C(=O)NCc2ccc(F)cc2)cc2c(=O)n3ccccc3nc2n1CCCN1CCOCC1` gave YopH inh -26 and RmlCD inh mix 31*.
Cc1cc(-n2c(=O)c(C#N)cc3c(=O)n4ccccc4nc32)no1 was read as YopH inh -13 and RmlCD inh mix 55*.
Cn1c(C(=O)NCC2CCCO2)cc2c(=O)n(C)c3ccccc3c21 (centres undefined) was read as YopH inh -25 and RmlCD inh mix -4.
`CN(Cc1ccc(F)cc1)C(=O)COc1ccccc1-c1ccccc1` gave YopH inh -18.
Screening CCOC(=O)c1cc(CC)sc1NC(=O)c1ccc([N+](=O)[O-])c(N2CCOCC2)c1 returned YopH inh -29.
For COC1=C(Nc2ccc(OC)cc2)C(=O)c2ccccc2C1=O the results were YopH inh -19.
For COc1cc(C(=O)O)c2c(c1C)OC(=O)c1c(C)cc(O)c(C=O)c1O2 the results were RmlCD inh mix 3.
Screening O=C1CC(c2ccccc2)c2cc(O)ccc2O1 (centres undefined) returned YopH inh 70* and RmlCD inh mix -7.
Screening Cc1ccc(C(c2sc3nc(C)nn3c2O)N2CCOCC2)cc1 (centres undefined) returned YopH inh 64* and RmlCD inh mix 5.
Screening Nn1c(=O)c2ccccc2n2c(SCc3ccc(C(F)(F)F)cc3)nnc12 returned YopH inh -15 and RmlCD inh mix -8.
For CCc1cc(=O)oc2c(CN3CCCC3)c(O)c(Cl)cc12 the results were YopH inh -47 and RmlCD inh mix 90*.
CC(=O)[C@@H]1[C@@H]2C(=O)N(Cc3ccccc3)C(=O)[C@@H]2C2c3ccccc3C=CN21 (some centres undefined) was read as YopH inh 35 and RmlCD inh mix 8.
For COc1ccc(/C=N/NC(=O)CCn2cnc(-c3ccccc3)c2-c2ccccc2)cc1OC the results were YopH inh -5.
Screening CCC1(c2ccccc2)C(=O)N(C)C(=O)N(C)C1=O returned YopH inh -11.
O=C(CNC1CCCCCC1)c1cccs1 was read as YopH inh -25.
`N#Cc1c(N)n(CCNC(=O)c2ccccc2)c2nc3ccccc3nc12` gave YopH inh -27.
For Cc1c(C)c2cc(Cl)c(O)c(CN3CCCC(C)C3)c2oc1=O (centres undefined) the results were YopH inh -49 and RmlCD inh mix 112*.
For COc1ccccc1Oc1c(C)oc2c(CN(C)C)c(O)ccc2c1=O the results were YopH inh 2.
`COc1ccccc1NC(=O)c1sc2ncn(Cc3cccc(C)c3)c(=O)c2c1C` gave YopH inh -25 and RmlCD inh mix 66*.
Screening O=C(CN1C(=O)C2C3C=CC(C3)C2C1=O)Nc1ccc(S(=O)(=O)N2CCCCC2)cc1 (centres undefined) returned YopH inh -6.
